PubChem BioAssay AID1159580 (chemical genetic matrix, 2015)
Values joined by “and” are separate entries in the source; they are usually repeats but may differ in a detail not shown here. Equal values may be shown once. Among all 5,500 compounds or so, about 2,000 (36%) were called active. Not shown: some 18% with an inconclusive outcome. Rule as the data show it: active = normalized growth mostly below about 0.91 (no sharp cut-off); inconclusive = no clear call, values can overlap the other calls; inactive = mostly above about 0.92. The list shows a part of the results.

Assay: chemical genetic growth profiling, strain panel (AID 1159580);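 also: tested at 20 µM; growth read once vehicle control cultures reached saturation at 30 °C; 1 = growth at the plate median or of vehicle wells; lower values mean less growth of the strain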
Settings: S. cerevisiae deletion strains, growth OD

Measured: normalized growth

CNCCCN1c2ccccc2CCc2ccccc21
inactive: locus YAL013W, strain DEP1, stronger effect = lower value 0.993 | locus YAL021C, strain ccr4, stronger effect = lower value 1 | locus YAL026C, strain drs2, stronger effect = lower value 0.985 | locus YAL030W, strain snc1, stronger effect = lower value 1.03 | locus YAL040C, strain CLN3, stronger effect = lower value 1 | locus YBL061C, strain skt5, stronger effect = lower value 1.02 | locus YBR009C, strain hhf1, stronger effect = lower value 0.972 | locus YBR021W, strain FUR4, stronger effect = lower value 1 | locus YBR023C, strain chs3, stronger effect = lower value 1.02 | locus YBR171W, strain sec66, stronger effect = lower value 1.03 | locus YBR229C, strain ROT2, stronger effect = lower value 1.01 | locus YBR231C, strain swc5, stronger effect = lower value 1.02 | locus YBR279W, strain paf1, stronger effect = lower value 0.996 | locus YCL011C, strain gbp2, stronger effect = lower value 0.994 | locus YCL016C, strain dcc1, stronger effect = lower value 0.988 | locus YCL029C, strain bik1, stronger effect = lower value 1 | locus YCL061C, strain MRC1 (second series), stronger effect = lower value 0.994 | locus YCL061C, strain MRC1, stronger effect = lower value 1.04 | locus YCL069W, strain vba3, stronger effect = lower value 1.02 | locus YCR088W, strain abp1, stronger effect = lower value 1.02 | locus YDL005C, strain med2, stronger effect = lower value 1.03 | locus YDL035C, strain GPR1, stronger effect = lower value 1.02 | locus YDL040C, strain nat1, stronger effect = lower value 1.02 | locus YDL074C, strain BRE1, stronger effect = lower value 1 | locus YDL101C, strain DUN1, stronger effect = lower value 1 | locus YDL134C, strain PPH21, stronger effect = lower value 1.02 | locus YDL185W, strain tfp1, stronger effect = lower value 1 | locus YDL192W, strain arf1, stronger effect = lower value 0.997 | locus YDR001C, strain nth1, stronger effect = lower value 1.02 | locus YDR069C, strain doa4, stronger effect = lower value 1.05 | locus YDR101C, strain arx1, stronger effect = lower value 1.01 | locus YDR137W, strain rgp1, stronger effect = lower value 1.1 | locus YDR150W, strain NUM1, stronger effect = lower value 1.01 | locus YDR159W, strain sac3, stronger effect = lower value 0.987 | locus YDR162C, strain NBP2, stronger effect = lower value 1.02 | locus YDR195W, strain ref2 1.07 | locus YDR297W, strain sur2, stronger effect = lower value 1.03 | locus YDR318W, strain mcm21, stronger effect = lower value 0.993 | locus YDR334W, strain swr1, stronger effect = lower value 1.01 | locus YDR335W, strain msn5, stronger effect = lower value 1.02 | locus YDR363W, strain ESC2, stronger effect = lower value 0.997 | locus YDR388W, stronger effect = lower value 0.992 | locus YDR392W, strain spt3, stronger effect = lower value 0.91 | locus YDR502C, strain sam2, stronger effect = lower value 1.01 | locus YEL003W, strain gim4, stronger effect = lower value 1.02 | locus YEL037C, strain rad23, stronger effect = lower value 1.01 | locus YEL061C, strain CIN8 (second series), stronger effect = lower value 1.01 | locus YEL061C, strain CIN8, stronger effect = lower value 1.01 | locus YER002W, strain NOP16, stronger effect = lower value 0.983 | locus YER015W, strain faa2, stronger effect = lower value 1.01 | locus YER016W, strain bim1, stronger effect = lower value 0.991 | locus YER110C, stronger effect = lower value 0.999 | locus YER111C, strain swi4, stronger effect = lower value 1.01 | locus YER155C, strain BEM2 (second series), stronger effect = lower value 1.05 | locus YER155C, strain BEM2, stronger effect = lower value 1.01 | locus YER167W, strain BCK2, stronger effect = lower value 1.01 | locus YFR010W, strain ubp6, stronger effect = lower value 1.01 | locus YGL078C, strain dbp3, stronger effect = lower value 0.994 | locus YGL086W, strain mad1, stronger effect = lower value 0.991 | locus YGL167C, strain pmr1, stronger effect = lower value 1.02 | locus YGL173C, strain kem1, stronger effect = lower value 1.02 | locus YGL227W, strain vid30, stronger effect = lower value 1.01 | locus YGL240W, strain doc1, stronger effect = lower value 1.06 | locus YGL248W, strain PDE1, stronger effect = lower value 0.992 | locus YGL253W, strain hxk2, stronger effect = lower value 0.996 | locus YGR135W, strain pre9, stronger effect = lower value 0.986 | locus YGR252W, strain gcn5, stronger effect = lower value 0.94 | locus YHR013C, strain ard1, stronger effect = lower value 0.984 | locus YHR027C, strain rpn1, stronger effect = lower value 0.999 | locus YHR030C, strain SLT2, stronger effect = lower value 1.01 and 1.02 | locus YHR079C, strain IRE1 (second series), stronger effect = lower value 1 | locus YHR079C, strain IRE1, stronger effect = lower value 1.01 | locus YHR094C, strain hxt1, stronger effect = lower value 0.995 | locus YHR129C, strain ARP1, stronger effect = lower value 1.01 | locus YHR142W, strain chs7, stronger effect = lower value 0.993 | locus YHR200W, strain rpn10, stronger effect = lower value 1.01 | locus YIL066C, strain RNR3, stronger effect = lower value 1.01 | locus YIL073C, strain SPO22, stronger effect = lower value 0.964 | locus YIL125W, strain kgd1, stronger effect = lower value 1 | locus YIR030C, strain dcg1, stronger effect = lower value 0.999 | locus YJL092W, strain hpr5, stronger effect = lower value 1.01 | locus YJL095W, strain BCK1 (second series), stronger effect = lower value 1.01 | locus YJL095W, strain BCK1, stronger effect = lower value 0.979 and 1.02 | locus YJL115W, strain asf1, stronger effect = lower value 0.999 | locus YJL129C, strain trk1, stronger effect = lower value 1.04 | locus YJL134W, strain LCB3, stronger effect = lower value 1 | locus YJL154C, strain vps35, stronger effect = lower value 1.01 | locus YJL164C, strain tpk1, stronger effect = lower value 0.984 | locus YJL166W, strain qcr8, stronger effect = lower value 1.06 | locus YJL168C, strain set2, stronger effect = lower value 1 | locus YJL187C, strain SWE1 (second series), stronger effect = lower value 0.998 | locus YJR043C, strain POL32, stronger effect = lower value 1.01 | locus YJR066W, strain TOR1, stronger effect = lower value 0.98 | locus YJR075W, strain HOC1, stronger effect = lower value 0.968
